# What was measured:
# Experiment in all cases: PBM binding z-score (relative to random genomic background probes); higher = stronger binding; sequences stand for … in GC…GCGATTGACAGCGTAGAATGAAGG
# [1] = tested on: PPARg:RXRa DBDmut IVT, anti-RXR (DBD mutation: RXRa K156A/R161A, NR concentration 270 nM, RXRa partner concentration 90 nM)
# Summary of the method: (§1)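 Ligand-free nuclear receptor dimers were bound for 1 h to custom Agilent 4×180K protein-binding microarrays. Detection used antibodies against each partner (one per run). Binding z-scores rest on regression-normalized fluorescence, with random background probes as the reference.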
# [2] = tested on: PPARg:RXRa IVT, anti-PPARg (NR concentration 270 nM, RXRa partner concentration 90 nM)
# Summary of the method: as §1
# [3] = tested on: PPARg DBDmut:RXRa IVT, anti-PPARg (DBD mutation: PPARg1 K132A/R137A, NR concentration 270 nM, RXRa partner concentration 90 nM)
# Summary of the method: as §1
# [4] = tested on: PPARg DBDmut IVT, anti-PPARg (DBD mutation: PPARg1 K132A/R137A, NR concentration 270 nM)
# Summary of the method: as §1
# [5] = tested on: PPARg homodimer (NR concentration 180 nM)
# Summary of the method: as §1
# [6] = tested on: PXR:RXRa (NR concentration 270 nM, RXRa partner concentration 90 nM)
# Summary of the method: as §1
# [7] = tested on: PXR homodimer (NR concentration 270 nM)
# Summary of the method: as §1
# [8] = tested on: RARa:RXR (NR concentration 270 nM, RXRa partner concentration 90 nM)
# Summary of the method: as §1
# [9] = tested on: RARa homodimer (NR concentration 270 nM)
# Summary of the method: as §1
# [10] = tested on: RARb:RXRa (NR concentration 270 nM, RXRa partner concentration 90 nM)
# Summary of the method: as §1
Sequence,PBM binding z-score [1],PBM binding z-score [2],PBM binding z-score [3],PBM binding z-score [4],PBM binding z-score [5],PBM binding z-score [6],PBM binding z-score [7],PBM binding z-score [8],PBM binding z-score [9],PBM binding z-score [10]
ATCTCTAGGTAAGACTCAGTTCAGAGAAGAACGC,1.92,1.16,1.58,0.9,1.02,0.856,1.56,0.299,0.962,0.134
CACACTAGGTCACCGGAAGGTCAAAGTCCGCATG,7.26,8.19,3.49,0.952,7.05,6.16,2.43,7.66,2.69,5.52
CCGACTGGGGCAAGGCTACCATAACGCACAGCCA,2.56,2.89,-0.229,-0.37,-0.287,-0.481,-0.488,-0.164,-0.086,0.763
CCTAGTTGGTCAGGAGGTCATACACCGGATATGA,1.25,3.03,0.324,0.888,3.21,3.99,1.57,4.19,1.23,3.33
ATCTCTAGGTAAAAGTGCAGTGAATCCCGAGGAT,2.08,2.5,0.765,0.971,0.819,0.0221,0.246,-0.0111,0.256,0.518
ACTTACGTGTCAACGAGGTTATAGCACGCGTATA,0.785,1.07,0.246,0.671,0.479,1.26,0.652,1.65,0.0685,1.2
CTTATTAGTTGACCATAAGGGCAACCGAAGCTCG,0.601,0.869,1.18,1.03,0.708,0.686,0.516,0.781,1.3,1.72
ACTAGCAGGCCAAGGGTAACTCAAGATTAGTCCG,0.865,1.67,-0.794,-0.439,0.663,-0.287,-0.127,0.0162,-0.543,0.971
CCGACTGGGGCAGAAAGTTTACCATACCATCCGG,1.85,0.907,-1.52,-1.73,0.00802,-0.282,0.645,-0.677,-0.166,0.775
TCTATTAGGTGATTAGGGCAACCGAAACAGCGGA,4.87,4.81,2.12,1.04,0.876,0.422,0.211,0.593,0.993,1.37
TCTACTAGTTGATTAGGGCAACCGAAACAGCGGA,1.59,1.11,-0.0224,-0.068,-0.343,0.00114,-0.203,0.226,-0.458,0.694
ACTATTAGTTTAGACGAGGGCAACCGATAGGTTG,0.00795,0.402,0.0772,1.14,0.811,1.29,0.902,1.26,1.02,1.25
ATCTCTAGGTAACCAAGTTCAGTTAATGCCGAAC,3.71,3.16,2.02,1.26,1.12,2.19,2.39,1.24,1.3,1.18
GGAACGAGCGCATTCGAGTTGATAGCATGGCGAT,-0.641,-0.81,-0.918,-0.781,-1.13,-0.904,-0.628,-1.29,-0.875,-1.26
TCTAGTTGGTTAAAGGTCACACACTCGAAATGCG,3.15,5.25,1.74,2.83,4.61,5.24,1.86,6.06,4.25,4.77
CCTACTTGGCCATTCAGAGGTCATTGATCATATG,1.47,1.52,1.11,0.893,2.19,4.93,1.5,4.54,1.18,3.13
TGTCAAGGTTCAAAGGTAACGTAAGTATCCACAC,-0.0297,3.17,0.246,0.633,3.16,4.14,0.595,5.82,0.446,3.32
ACTAGTTGGTCAGCTAAGGTCACACACAATTCGG,1.38,2.77,0.873,0.678,3.37,5.12,1.46,4.92,2.09,4
AGAACCAGGGCAATGAGTTGATAGCACGGGTGGC,2.95,2.68,0.333,-0.225,-0.0189,0.171,0.97,-0.324,-0.0861,0.985

Sequence,PBM binding z-score [1],PBM binding z-score [2],PBM binding z-score [3],PBM binding z-score [4],PBM binding z-score [5],PBM binding z-score [6],PBM binding z-score [7],PBM binding z-score [8],PBM binding z-score [9],PBM binding z-score [10]
GCTGCTAGGTCAGGTTGGTAAGCTAACGGGTACG,2.81,2.17,-1.03,-1.39,0.662,-0.0241,-0.591,0.597,-0.659,3.09
ACAGACAAGTGATGAAGGTAACTCAGGCTATCAT,-0.565,-0.0204,0.0249,-0.152,-0.0362,-0.39,-0.0518,-0.0214,0.43,-0.307
TCATATAGGTAATACAGATGAAAGTCGGCATCTA,3.53,2.32,1.22,1.05,0.725,0.46,0.387,0.646,1.28,0.19
TCCTGTAGATCAATAGAGGTTAAGAAAGTGCGCT,1.98,0.459,0.335,0.281,0.185,2.91,0.378,1.59,0.54,0.925
CCTAGCAGGCCAGCGTCACTCAAGCATTTCGCTT,0.696,-0.171,-1.15,-1.61,-0.299,-0.806,-0.554,-0.721,-0.187,-0.122
ACTAGCAGTCCAAGTTTGGGTCACTCAAACAAAG,-0.573,0.678,-0.264,-0.283,-0.0489,0.921,-0.137,1.4,-0.47,1.24
CAAACTAGGTCAAGGTCCAAGTCGGTTTGTGCCA,8.66,8.37,3.91,1.65,2.64,1.63,-0.0807,2.31,0.849,4.18
ACTAGCGGGCCAAGGGTCACTCAAGATTAGTCCG,0.353,3.65,-0.682,-0.893,0.892,3.21,-0.327,4.1,0.108,3.38
TCAAATAGGTAAACAGGTGAAAGTCCGTAAGTTA,4.13,3.99,0.833,0.995,1.07,0.682,0.0929,1.16,1.7,0.892
TGAATGAGGTTATAACATCAGGGAACGTTGCAAA,0.822,1.57,1.79,0.499,0.614,0.813,-0.514,1.4,0.248,1.04
ATATGTAGGTTAAGGGTCAATCAGGTTGGTTCGC,7.74,7.77,1.78,2.49,4.11,5.32,1.21,5.74,2.21,3.64
CGTCGAAGGTCATAGGAGGTCAGTGAAGACAGAT,3.11,4.45,-0.37,-0.169,4.08,6.79,3.47,5.95,2.11,5.41
GGAACGAGGGCATTCGAGTTGATAGGATGGCGAT,2.57,2.23,-0.409,-0.611,0.00316,3.7,1.31,0.433,-0.456,1.75
GCTAGCAGGCCATTTGGGTCACTTAATGACGGGC,1.56,1.89,-0.44,-0.938,-0.528,0.407,-0.077,0.758,-1.06,1.3
CAAACTAGGTCACGGAGGTCAAAGTCCGTGCGTA,8.69,9.3,5.33,6.03,5.85,6.63,10.4,7.02,2.61,5.34
TCTTGTAGATCCACAGGAGGTTAAGAAAGATCGA,1.11,0.557,0.829,0.516,-0.676,0.82,-0.22,1.22,0.176,0.506
GGAACGGGGGCAAAGTTGATAGCATCTGTCGACG,4.07,6.45,10.3,11.6,2.01,3.21,1.78,3.47,0.888,3.27
TCTCGGAGGACGCGAAGGTCAGAGCTTTCCAGAG,0.846,-0.0947,-1.23,-1.47,0.0628,1.33,-0.286,1.61,-0.357,2.7
CAGCCTAGGTCAGGGCCAGAATAGGAGGAACGTT,1.51,1.55,-0.6,-1.51,0.276,0.146,-0.618,0.927,-0.25,3.49

# — the supplement of paper PMC6555819
